Source: PubChem BioAssay
Rows were chosen to be rich in hits. Some 3.5% of all compounds tested hit in one or more screens of this group.
MITF inh: MITF inhibitors, primary screen, biochemical, AlphaScreen, human. 650,000 compounds, 0.91% hits. inhibition, % at 2.6 µM. Microphthalmia-associated transcription factor (Homo sapiens), O75030. AlphaScreen MITF homodimerization, bead proximity signal; in the data active = inhibition above about 50%;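 note: 0% = vehicle wells with protein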
TEAD-YAP block: TEAD-YAP interaction inhibition, primary screen, TEAD-YAP interaction inhibitor project, luminescence, HEK-TIYL cells. 640,000 compounds, 1.4% hits. inhibition, % at 9.12 µM. TEAD-Gal4/YAP UAS-luciferase luminescence; in the data active = inhibition above about 32%;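 note: 0% = median of test compound wells and 100% = reference inhibitor wells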
GPR151 ag: activators of human GPR151, primary screen, cell-based, PathHunter beta-arrestin, luminescence | G-protein coupled receptor 151 (Homo sapiens), Q8TDV0 | PathHunter beta-arrestin GPR151 cells | activation, % at 11.2 µM | 650,000 compounds, 1% hits | AID 1508602, 2020; in the data active = activation above about 4.9%;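 note: 0% = median of compound wells and 100% = cells with positive control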
FBW7 activator: FBW7 E3 ligase activators, primary screen, biochemical, AlphaScreen, human | normalized activity (activation), % at 26.1 µM | 650,000 compounds, 0.13% hits | F-box/WD repeat-containing protein 7 (Homo sapiens), Q969H0 | AlphaScreen FBW7–phospho-cyclin E peptide binding, activator screen; in the data active = normalized activity above about 1.9%;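 note: purified mutant Fbw7 with reduced substrate affinity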
GPR151 conf act: GPR151 activators, triplicate retest, confirmation, cell-based, PathHunter beta-arrestin, luminescence; shares compounds with GPR151 ag; GPR151 PathHunter beta-arrestin cells, 90 min; % of EA-reagent control over plate median; activation, % at 11.2 µM; 6,700 tested, under 10 active; AID 1508609, 2020;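 active = mean percent activation across replicates above the confirmation screen cutoff of 4.91%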
GPR119 counter: GPR119 activators in beta-arrestin cells, counter-screen for GPR151 activator project, cell-based, PathHunter beta-arrestin, luminescence, triplicate | shares compounds with GPR151 ag | 90 min; 0 = compound-well median, 100 = enzyme-acceptor control | activation, % at 11.2 µM | 6,700 compounds, 0.3% hits | AID 1508611, 2020;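 active = mean percent activation in the counterscreen above 29.09%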;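 note: counterscreen on off-target GPR119 to flag nonselective hits from the GPR151 activator screen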
Target sequence (Q8TDV5 whole entry, looked up): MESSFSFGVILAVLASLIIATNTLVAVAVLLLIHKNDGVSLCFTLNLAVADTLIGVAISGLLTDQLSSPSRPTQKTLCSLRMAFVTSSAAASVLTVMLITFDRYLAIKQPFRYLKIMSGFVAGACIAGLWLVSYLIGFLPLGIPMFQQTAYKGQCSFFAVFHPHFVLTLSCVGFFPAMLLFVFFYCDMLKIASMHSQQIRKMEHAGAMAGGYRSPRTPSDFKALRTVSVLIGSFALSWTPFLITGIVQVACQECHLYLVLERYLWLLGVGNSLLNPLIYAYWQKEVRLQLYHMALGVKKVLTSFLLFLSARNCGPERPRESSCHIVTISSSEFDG
The depositor's hits bear a star; x = no result given.

SMILES	MITF inh	TEAD-YAP block	GPR151 ag	FBW7 activator	GPR151 conf act	GPR119 counter
Cc1nc(C)n(-c2ccc(Nc3ncc(Cl)c(-c4cc(F)cc(N5CCOCC5)c4)n3)cc2)n1	12	3	-1	0	x	x
COc1ccc(OC)c(/C=N/NC(=O)c2nnn(-c3nonc3N)c2CN(C)C)c1	19	8	1	0	x	x
N#C/C(=C\c1cccs1)C(=O)Nc1ccc([N+](=O)[O-])cc1Br	7	0	6.4*	0	1	6
CC1(C)CC(=O)C([N+](=O)[O-])=C(NCc2ccccc2)C1	1	2	0	0	x	x
O=C(N/N=C/C=C/c1ccc([N+](=O)[O-])o1)c1cccc(O)c1	22	7	0	0	x	x
O=C(O)CN1C(=O)/C(=C\c2ccc(Cl)c([N+](=O)[O-])c2)SC1=S	0	12	-1	0	x	x
CCOC(=O)c1nn(CCO)c2c1CN(Cc1cccc(Cl)c1)CC2	5	6	10*	0	0	6
C=CCOc1ccc(C(=O)N2CCN(c3ccc(OC)cc3)CC2)cc1	8	-8	6.1*	1	0	5
O=C(NCc1cccnc1)c1ccc2nc(Nc3ncccn3)sc2c1	-15	-32	1	0	x	x
O=C(Nc1cccc(C(F)(F)F)c1)c1nn2c(C(F)(F)F)cc(-c3ccc(Br)o3)nc2c1Br	3	9	17*	0	0	0
Cc1ccccc1C(=O)c1cccn1CC(=O)NC(C)C	0	3	0	0	x	x
COC(=O)c1ccc(NC(=O)C2c3ccccc3C(=O)N(C)C2c2cccs2)cc1 (stereo unspecified)	1	-3	-1	0	x	x
O=C(CC1OCCN(Cc2ccccc2)C1=O)Nc1ccc2c(c1)OCO2 (stereo unspecified)	21	3	9.9*	0	1	14
CCCCCCSc1nc2sc3c(c2c(=O)n1-c1ccc(C)cc1)CC(C)(C)OC3	10	1	1	0	x	x
COCC(=O)Nc1cccc(Cl)c1Cl	13	4	0	0	x	x
COc1ccccc1N=Cc1c(O)n(-c2ccccc2C)c(=O)[nH]c1=O	22	-3	6.0*	0	1	9
COc1ccc(S(=O)(=O)Nc2ccc(I)cc2)cc1C	2	4	6.8*	0	0	-8
CC1CCCN(C2(O)C(=O)Nc3c(C(F)(F)F)cccc32)C1 (stereo unspecified)	-4	-12	1	0	x	x
Clc1ccc(OCCn2cncn2)cc1	-18	-5	6.4*	0	-1	-7
Nc1cccc(-c2cc(C(=O)O)c3cc(Br)ccc3n2)c1	7	-1	6.7*	0	-1	-12
CC(=O)N1CCCN(S(=O)(=O)c2cccc3cnccc23)CC1	3	-5	5.4*	-1	0	5
CCN(CC)C(=O)C1CCCN(c2nc(C)cc(Nc3ccc(Oc4ccccc4)cc3)n2)C1 (stereo unspecified)	-2	14	12*	0	1	4
O=C(Nc1ccc(F)cc1)/C(Cl)=C/c1ccccc1	7	-19	-3	1	x	x
CCCC(=O)NC(c1ccc(OC)cc1)c1cc([N+](=O)[O-])c2cccnc2c1O (stereo unspecified)	21	5	2	0	x	x
CC(C)N1CCN(Cc2ccc(OCc3ccccc3)cc2)CC1CCO (stereo unspecified)	9	-3	-1	0	x	x
SMILES	MITF inh	TEAD-YAP block	GPR151 ag	FBW7 activator	GPR151 conf act	GPR119 counter
O=C(N/N=C/c1ccc([N+](=O)[O-])o1)c1ccccc1	7	-5	1	0	x	x
COc1ccc(NC(=S)NN2CCOCC2)cc1OC	-12	-4	14*	0	1	2
CCOc1ccc(/C=C/C(=O)Nc2cc([N+](=O)[O-])ccc2C)cc1OC	-12	8	6.5*	0	1	8
CC(=O)Nc1ccc(NS(C)(=O)=O)c([N+](=O)[O-])c1	-3	-1	1	0	x	x
COc1cc(/C=C/c2[nH]c(=O)[nH]c(=O)c2[N+](=O)[O-])cc(OC)c1OC	10	-3	7.7*	0	-1	-4
O=C(Nc1ccccc1F)C1CCCN(c2nnc(N3CCCC3=O)s2)C1 (stereo unspecified)	9	3	5.0*	0	-1	-9
Nc1cc(N)nc(SCC(=O)Nc2nnc(SCc3ccccc3)s2)n1	22	3	0	1	x	x
COCCCNc1nc(-c2ccccc2F)nc2ccccc12	-32	11	6.3*	0	-1	-14
CCOC(=O)/C(C(C)=O)=C(\C=C\N(C)C)N(C)C	1	14	1	0	x	x
COc1ccc(-c2nc(SCC(=O)Nc3ccc4c(c3)OCO4)n[nH]2)cc1	-3	-19	6.5*	0	0	4
O=C(CSCc1ccccn1)Nc1ccc2ccccc2c1	-8	-40	7.5*	0	0	9
CCc1c(C)nc(SCCc2ccccc2)[nH]c1=O	4	-9	5.4*	0	-1	-12
COc1ccc(C2=CC(c3ccc(F)c(Br)c3)n3nnnc3N2)cc1 (stereo unspecified)	-7	-3	0	0	x	x
O=C(NCCCN1CCCC1=O)c1ccc2c(=O)n(CC3CCCO3)c(=S)[nH]c2c1 (stereo unspecified)	-10	1	2	0	x	x
FC(F)(F)c1ccc(-c2cnnc(N3CCN(Cc4cccnc4)CC3)n2)cc1	-2	6	6.0*	0	0	-2
Cc1c(NC(=O)[C@@H]2CCCN2C(=O)c2cccs2)c(=O)n(-c2ccccc2)n1C	-7	-1	-2	0	x	x
Cn1c(=O)[nH]c(=O)c2c1nc(N1CCN(c3cccc(Cl)c3)CC1)n2Cc1ccccc1	-15	1	5.3*	0	2	6
CN1C(C(=O)c2ccccc2)=C(N2CCCCC2)c2ccccc2S1(=O)=O	-1	4	8.1*	0	0	8
Nc1ncnc2nc(SCCO)[nH]c12	-9	-7	7.0*	0	-1	-5
CC12CCC(C(=O)Nc3ccc(F)c(F)c3)(CC1=O)C2(C)C (stereo unspecified)	-28	13	8.8*	0	0	0
